# Active and inactive are the calls of the source. Rule for the calls: active = hit-call score of the fitted dose curve at least 0.9, where 1 is the maximum; inactive = score below 0.9.
# Tests used:
# Conditions in all cases: mRNA level, 48 h; actives raise or lower the signal
# [1] = read-out: Bcl-2 (BID) gene, BID (gene 637); assay: LTEA_HepaRG_BID: Life Technologies and Expression Analysis (LTEA) Assay for Bcl-2 (BID) gene using HepaRG (AID 2283476)
# Summary of the method: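 Gene expression by qRT-PCR in HepaRG cells after 48 h exposure, duplicate wells, eight half-log concentrations topping at 100 uM in 0.5% DMSO. Normalized to ACTB, GAPDH, POLR2A; bidirectional fitting relative to DMSO.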
# Caspase-3 (Homo sapiens) = Caspase-3 (Homo sapiens) (UniProt P42574); assay: LTEA_HepaRG_CASP3: Life Technologies and Expression Analysis (LTEA) Assay for cysteine-aspartic acid protease (CASP3) using HepaRG (AID 2283477)
# Summary of the method: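 Read-out is CASP3 mRNA level by TaqMan qRT-PCR in human HepaRG cells after 48 h chemical exposure. Eight half-log concentrations topping at 100 uM were tested in 0.5% DMSO; gain or loss was fitted relative to DMSO.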
# [2] = read-out: Cytochrome P450 (CYP24A1), CYP24A1 (gene 1591); assay: LTEA_HepaRG_CYP24A1: Life Technologies and Expression Analysis (LTEA) Assay for Cytochrome P450 (CYP24A1) using HepaRG (AID 2283478)
# Summary of the method: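 HepaRG, 48 h chemical exposure, 8-pt half-log CRC from 100 uM, 0.5% DMSO vehicle, duplicates. Endpoint: CYP24A1 mRNA by Fluidigm TaqMan qRT-PCR, normalized ACTB/GAPDH/POLR2A; gain/loss fit vs DMSO.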
# [3] = read-out: Cytochrome P450 (CYP1A2), CYP1A2 (gene 1544); assay: LTEA_HepaRG_CYP1A2: Life Technologies and Expression Analysis (LTEA) Assay for Cytochrome P450 (CYP1A2) using HepaRG (AID 2283479)
# Summary of the method: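 CYP1A2 transcript induction or loss, quantified by Fluidigm qRT-PCR against three housekeeping genes, was fitted bidirectionally against 0.5% DMSO controls. Human HepaRG cells received eight half-log concentrations from 100 uM over 48 h.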
# [4] = read-out: cysteine-aspartic acid protease (CASP8), CASP8 (gene 841); assay: LTEA_HepaRG_CASP8: Life Technologies and Expression Analysis (LTEA) Assay for cysteine-aspartic acid protease (CASP8) using HepaRG (AID 2283480)
# Summary of the method: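 Differentiated human HepaRG cells, plated 48 h then switched to serum-free induction medium, were exposed in duplicate for 48 h to 8 half-log concentrations up to 100 uM in 0.5% DMSO. CASP8 mRNA was quantified by qRT-PCR, normalized to ACTB/GAPDH/POLR2A.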
# [5] = read-out: Cytochrome P450 (CYP2B6), CYP2B6 (gene 1555); assay: LTEA_HepaRG_CYP2B6: Life Technologies and Expression Analysis (LTEA) Assay for Cytochrome P450 (CYP2B6) using HepaRG (AID 2283481)
# Summary of the method: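 HepaRG cells plated 48 h, switched to serum-free induction medium, then dosed 48 h (8 points, half-log from 100 uM, 0.5% DMSO). RNA isolated; CYP2B6 expression measured by qRT-PCR; gain or loss fitted relative to DMSO.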
# [6] = read-out: Cytochrome P450 2C19 (Homo sapiens) (UniProt P33261); assay: LTEA_HepaRG_CYP2C19: Life Technologies and Expression Analysis (LTEA) Assay for CYP2C19 using HepaRG (AID 2283482)
# Summary of the method: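 Transcript levels of CYP2C19 were quantified by qRT-PCR after HepaRG cells were treated for 48 hours with test chemicals up to 100 uM (eight half-log concentrations, 0.5% DMSO vehicle). Gain or loss of signal was fitted relative to DMSO.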
# CYP2C9 (gene 1559) = assay: LTEA_HepaRG_CYP2C9: Life Technologies and Expression Analysis (LTEA) Assay for CYP2C9 using HepaRG (AID 2283484)
# Summary of the method: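 Differentiated human HepaRG cells were exposed 48 h in serum-free induction medium to eight half-log concentrations up to 100 uM in 0.5% DMSO. CYP2C9 mRNA was measured by qRT-PCR, normalized to ACTB, GAPDH and POLR2A, and fitted bidirectionally against DMSO.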
# CYP2E1 (gene 1571) = assay: LTEA_HepaRG_CYP2E1: Life Technologies and Expression Analysis (LTEA) Assay for CYP2E1 using HepaRG (AID 2283485)
# Summary of the method: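 HepaRG cells, plated 48 h, then exposed 48 h in serum-free induction medium to eight half-log concentrations from 100 uM in 0.5% DMSO, duplicate. CYP2E1 mRNA by qRT-PCR, normalized to ACTB/GAPDH/POLR2A; bidirectional fit versus DMSO.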
# CYP4A11 (gene 1579) = assay: LTEA_HepaRG_CYP4A11: Life Technologies and Expression Analysis (LTEA) Assay for CYP4A11 using HepaRG (AID 2283486)
# Summary of the method: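 HepaRG, 48 h chem exposure, 8 conc (100 uM top, half-log), 0.5% DMSO vehicle; qRT-PCR readout, housekeeping-gene normalized; bidirectional curve fit vs DMSO baseline.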
# [7] = read-out: Cytochrome P450 3A4 (Homo sapiens) (UniProt P08684); assay: LTEA_HepaRG_CYP3A4: Life Technologies and Expression Analysis (LTEA) Assay for CYP3A4 using HepaRG (AID 2283487)
# Summary of the method: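 Differentiated HepaRG cells in serum-free induction medium exposed in duplicate for 48 h to 8 half-log concentrations up to 100 uM in 0.5% DMSO. CYP3A4 mRNA measured by qRT-PCR normalized to ACTB, GAPDH and POLR2A; bidirectional fit versus DMSO.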
# [8] = read-out: Pro-epidermal growth factor (Homo sapiens) (UniProt P01133); assay: LTEA_HepaRG_EGF: Life Technologies and Expression Analysis (LTEA) Assay for Epidermal growth factor (EGF) using HepaRG (AID 2283489)
# Summary of the method: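 HepaRG, 48 h dosing, 100 uM top, half-log x8, 0.5% DMSO. Readout: TaqMan qRT-PCR (Fluidigm array), housekeeping-normalized. Gain or loss of signal fit vs DMSO.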
# [9] = read-out: Early growth response protein 1 (EGR1) transcription factor, EGR1 (gene 1958); assay: LTEA_HepaRG_EGR1: Life Technologies and Expression Analysis (LTEA) Assay for Early growth response protein 1 (EGR1) transcription factor using HepaRG (AID 2283490)
# Summary of the method: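 Differentiated human HepaRG cells in serum-free induction medium were exposed in duplicate for 48 h to eight concentrations (top 100 uM, half-log steps) in 0.5% DMSO. EGR1 mRNA was quantified by qRT-PCR, normalized to ACTB, GAPDH and POLR2A, and fitted bidirectionally versus DMSO.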
# [10] = read-out: Ezrin (EZR), EZR (gene 7430); assay: LTEA_HepaRG_EZR: Life Technologies and Expression Analysis (LTEA) Assay for Ezrin (EZR) using HepaRG (AID 2283491)
# Summary of the method: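 Differentiated human HepaRG cells, 48 h after plating, were exposed in serum-free induction medium for 48 hours to eight half-log concentrations up to 100 uM in 0.5% DMSO. EZR mRNA was measured by TaqMan qRT-PCR, normalized to ACTB, GAPDH and POLR2A, and fitted bidirectionally against DMSO.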
# [11] = read-out: Cytochrome P450 3A7 (Homo sapiens) (UniProt P24462); assay: LTEA_HepaRG_CYP3A7: Life Technologies and Expression Analysis (LTEA) Assay for CYP3A7 using HepaRG (AID 2283492)
# Summary of the method: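 Human HepaRG liver cells, 48 h post-plating, switched to serum-free induction medium and exposed in duplicate for 48 h. Dosing: 100 uM top, half-log dilutions, 8 points, 0.5% DMSO vehicle. Read-out: CYP3A7 mRNA, gain or loss fitted against DMSO baseline.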
# [12] = read-out: Fatty Acid-Binding Protein 1 (FABP1), FABP1 (gene 2168); assay: LTEA_HepaRG_FABP1: Life Technologies and Expression Analysis (LTEA) Assay for Fatty Acid-Binding Protein 1 (FABP1) using HepaRG (AID 2283494)
# Summary of the method: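 Differentiated human HepaRG cells were exposed in duplicate for 48 h in serum-free induction medium to 8-point half-log concentration series topping at 100 uM in 0.5% DMSO. FABP1 mRNA measured by TaqMan qRT-PCR, normalized to ACTB/GAPDH/POLR2A; bidirectional fit versus DMSO.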
# [13] = read-out: Cytochrome P450 4A22 (Homo sapiens) (UniProt Q5TCH4); assay: LTEA_HepaRG_CYP4A22: Life Technologies and Expression Analysis (LTEA) Assay for Cytochrome P450 4A22 (CYP4A22) using HepaRG (AID 2283495)
# Summary of the method: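 Readout is CYP4A22 transcript induction or loss, quantified by qRT-PCR and normalized to ACTB, GAPDH and POLR2A. Human HepaRG cells receive test chemicals for 48 h at eight half-log concentrations from 100 uM in 0.5% DMSO.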
# CYP2C8 (gene 1558) = assay: LTEA_HepaRG_CYP2C8: Life Technologies and Expression Analysis (LTEA) Assay for CYP2C8 using HepaRG (AID 2283483)
# Summary of the method: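 Differentiated human HepaRG cells were exposed for 48 h in serum-free induction medium to eight half-log concentrations up to 100 uM in 0.5% DMSO, in duplicate. CYP2C8 mRNA was measured by TaqMan qRT-PCR, normalized to ACTB, GAPDH and POLR2A, and fitted bidirectionally against DMSO.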
# [14] = read-out: DNA damage-inducible transcript 3 (DDIT3), DDIT3 (gene 1649); assay: LTEA_HepaRG_DDIT3: Life Technologies and Expression Analysis (LTEA) Assay for DNA damage-inducible transcript 3 (DDIT3) using HepaRG (AID 2283488)
# Summary of the method: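 HepaRG cells, 48 h after plating, exposed 48 h in serum-free induction medium to 8 half-log concentrations up to 100 uM in 0.5% DMSO, in duplicate. DDIT3 mRNA measured by TaqMan qRT-PCR, normalized to ACTB, GAPDH and POLR2A. Fitted bidirectionally against DMSO.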
# CYP3A5 (gene 1577) = assay: LTEA_HepaRG_CYP3A5: Life Technologies and Expression Analysis (LTEA) Assay for CYP3A5 using HepaRG (AID 2283493)
# Summary of the method: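 HepaRG cells, plated 48 h then in serum-free induction medium, dosed in duplicate for 48 h with eight half-log concentrations up to 100 uM in 0.5% DMSO. Gene mRNA by Fluidigm TaqMan qRT-PCR, normalized to ACTB, GAPDH, POLR2A.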
# Sequence of Cytochrome P450 2C19 (Homo sapiens) (P33261 whole entry, looked up): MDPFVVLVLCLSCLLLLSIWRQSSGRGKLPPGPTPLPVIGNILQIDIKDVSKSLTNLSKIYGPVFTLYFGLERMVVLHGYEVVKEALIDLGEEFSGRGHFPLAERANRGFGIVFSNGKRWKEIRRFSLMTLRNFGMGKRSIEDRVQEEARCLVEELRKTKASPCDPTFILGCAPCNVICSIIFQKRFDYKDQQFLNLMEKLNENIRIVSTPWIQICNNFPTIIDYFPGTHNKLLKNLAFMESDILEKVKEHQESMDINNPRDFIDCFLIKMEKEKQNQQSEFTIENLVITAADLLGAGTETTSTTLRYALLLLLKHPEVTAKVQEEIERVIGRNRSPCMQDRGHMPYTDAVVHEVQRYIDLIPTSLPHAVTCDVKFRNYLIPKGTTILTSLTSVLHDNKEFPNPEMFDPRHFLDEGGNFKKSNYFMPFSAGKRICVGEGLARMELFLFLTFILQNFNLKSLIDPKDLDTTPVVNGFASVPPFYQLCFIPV
# Sequence of Caspase-3 (Homo sapiens) (P42574 whole entry, looked up): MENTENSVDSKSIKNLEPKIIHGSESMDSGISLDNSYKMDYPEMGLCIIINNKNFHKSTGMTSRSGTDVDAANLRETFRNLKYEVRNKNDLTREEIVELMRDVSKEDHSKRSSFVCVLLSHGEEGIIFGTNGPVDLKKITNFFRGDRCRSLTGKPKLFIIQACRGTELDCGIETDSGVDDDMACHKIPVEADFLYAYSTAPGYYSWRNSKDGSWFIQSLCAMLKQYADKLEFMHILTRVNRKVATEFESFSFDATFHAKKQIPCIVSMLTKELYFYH
# Sequence of Cytochrome P450 3A7 (Homo sapiens) (P24462 whole entry, looked up): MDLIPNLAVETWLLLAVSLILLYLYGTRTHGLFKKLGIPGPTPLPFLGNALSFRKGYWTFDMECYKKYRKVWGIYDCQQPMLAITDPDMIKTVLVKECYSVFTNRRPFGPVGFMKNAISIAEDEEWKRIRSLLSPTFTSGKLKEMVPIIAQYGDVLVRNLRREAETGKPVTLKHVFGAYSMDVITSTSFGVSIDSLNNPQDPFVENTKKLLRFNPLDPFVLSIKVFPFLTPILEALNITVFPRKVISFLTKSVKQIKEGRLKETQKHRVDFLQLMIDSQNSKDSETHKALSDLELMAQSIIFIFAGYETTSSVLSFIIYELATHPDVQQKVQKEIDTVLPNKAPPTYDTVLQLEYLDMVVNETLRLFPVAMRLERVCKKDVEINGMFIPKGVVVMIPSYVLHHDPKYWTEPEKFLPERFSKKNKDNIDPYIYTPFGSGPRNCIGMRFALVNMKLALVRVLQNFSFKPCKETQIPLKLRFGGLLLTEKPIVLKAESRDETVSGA
# Sequence of Cytochrome P450 3A4 (Homo sapiens) (P08684 whole entry, looked up): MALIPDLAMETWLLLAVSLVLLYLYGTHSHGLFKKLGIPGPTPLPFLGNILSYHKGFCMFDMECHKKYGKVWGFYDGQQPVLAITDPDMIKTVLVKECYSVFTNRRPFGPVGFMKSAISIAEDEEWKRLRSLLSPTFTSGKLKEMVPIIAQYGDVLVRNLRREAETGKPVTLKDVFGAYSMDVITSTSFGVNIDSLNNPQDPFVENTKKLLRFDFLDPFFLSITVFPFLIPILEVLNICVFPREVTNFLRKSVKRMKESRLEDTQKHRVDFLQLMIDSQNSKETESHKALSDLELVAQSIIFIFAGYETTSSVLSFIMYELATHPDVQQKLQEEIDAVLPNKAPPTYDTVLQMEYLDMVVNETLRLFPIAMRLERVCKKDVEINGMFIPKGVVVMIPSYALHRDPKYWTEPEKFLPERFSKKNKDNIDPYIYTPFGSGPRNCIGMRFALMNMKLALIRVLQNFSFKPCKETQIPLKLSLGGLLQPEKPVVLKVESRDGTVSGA
compound,measurement,setting,value
CCC(=O)Nc1ccc(Cl)c(Cl)c1,outcome,[1],inactive
same,outcome,Caspase-3 (Homo sapiens),inactive
same,outcome,[2],inactive
same,AC50,[3],33 µM (active)
same,outcome,[4],inactive
same,AC50,[5],12.6 µM (active)
same,AC50,[6],32.7 µM (active)
same,outcome,CYP2C9 (gene 1559),inactive
same,AC50,CYP2E1 (gene 1571),50 µM (active)
same,AC50,CYP4A11 (gene 1579),50 µM (active)
same,outcome,[7],inactive
same,outcome,[8],inactive
same,outcome,[9],inactive
same,outcome,[10],inactive
same,outcome,[11],inactive
same,AC50,[12],9.92 µM (active)
same,outcome,[13],inactive
Cc1cc(C2CC2)nc(Nc2ccccc2)n1,outcome,[1],inactive
same,outcome,Caspase-3 (Homo sapiens),inactive
same,outcome,[2],inactive
same,AC50,[3],91.5 µM (active)
same,outcome,[4],inactive
same,AC50,[5],18 µM (active)
same,outcome,[6],inactive
same,outcome,CYP2C8 (gene 1558),inactive
same,outcome,CYP2C9 (gene 1559),inactive
same,outcome,CYP2E1 (gene 1571),inactive
same,outcome,CYP4A11 (gene 1579),inactive
same,outcome,[7],inactive
same,outcome,[14],inactive
same,outcome,[8],inactive
same,outcome,[9],inactive
same,outcome,[10],inactive
same,outcome,[11],inactive
same,outcome,CYP3A5 (gene 1577),inactive
same,outcome,[12],inactive
CCOP(=S)(Oc1cnc(C(C)(C)C)nc1)OC(C)C (stereo not given),outcome,[1],inactive
same,outcome,Caspase-3 (Homo sapiens),inactive
same,outcome,[2],inactive
same,outcome,[3],inactive
same,outcome,[4],inactive
same,AC50,[5],4.96 µM (active)
same,AC50,[6],11.5 µM (active)
same,outcome,CYP2C8 (gene 1558),inactive
same,AC50,CYP2E1 (gene 1571),26.8 µM (active)
same,AC50,CYP4A11 (gene 1579),50 µM (active)
same,AC50,[7],13.9 µM (active)
same,outcome,[14],inactive
same,outcome,[8],inactive
same,outcome,[9],inactive
same,outcome,[10],inactive
same,outcome,[11],inactive
same,AC50,[12],2.01 µM (active)
same,outcome,[13],inactive
CCc1cccc(C)c1N(C(=O)CCl)C(C)COC (stereo not given),outcome,[1],inactive
same,outcome,Caspase-3 (Homo sapiens),inactive
same,outcome,[2],inactive
same,outcome,[3],inactive
same,outcome,[4],inactive
same,AC50,[5],14.2 µM (active)
same,AC50,[6],16 µM (active)
same,AC50,CYP2E1 (gene 1571),50 µM (active)
same,outcome,CYP4A11 (gene 1579),inactive
same,AC50,[7],11.3 µM (active)
same,outcome,[8],inactive
same,outcome,[9],inactive
same,outcome,[10],inactive
same,outcome,[11],inactive
same,AC50,[12],37.9 µM (active)
same,outcome,[13],inactive
N#CSCSC#N,outcome,[1],inactive
same,outcome,Caspase-3 (Homo sapiens),inactive
same,outcome,[2],inactive
same,outcome,[3],inactive
same,outcome,[4],inactive
same,AC50,[5],92.3 µM (active)
same,AC50,[6],90.8 µM (active)
same,AC50,CYP2C8 (gene 1558),89.4 µM (active)
same,AC50,CYP2E1 (gene 1571),82.9 µM (active)
same,AC50,CYP4A11 (gene 1579),81.5 µM (active)
same,AC50,[7],77.2 µM (active)
same,outcome,[14],inactive
same,outcome,[8],inactive
same,outcome,[9],inactive
same,outcome,[10],inactive
same,AC50,[11],59.5 µM (active)
same,AC50,[12],86.2 µM (active)
Nc1nc(N)nc(NC2CC2)n1,outcome,[1],inactive
same,outcome,Caspase-3 (Homo sapiens),inactive
same,outcome,[2],inactive
same,outcome,[3],inactive
same,outcome,[5],inactive
same,outcome,[6],inactive
same,outcome,CYP2C8 (gene 1558),inactive
same,outcome,CYP2C9 (gene 1559),inactive
same,outcome,CYP2E1 (gene 1571),inactive
same,outcome,CYP4A11 (gene 1579),inactive
same,outcome,[7],inactive
same,outcome,[14],inactive
same,outcome,[8],inactive
same,outcome,[9],inactive
same,outcome,[10],inactive
same,outcome,[11],inactive
same,outcome,CYP3A5 (gene 1577),inactive
same,outcome,[12],inactive

# Reference: PubChem BioAssay (EPA / NIEHS)
